{"source": "PubChem BioAssay (Tox21)", "note": "Results filed as inconclusive are left out. Entries that show only a call come without a potency. Activity calls are given as the source filed them. Calls come from the whole dose curve; as a rule, active = well fitted cell-killing curve with a large enough effect in the repeat runs; inconclusive = weak or mixed curves, or effect the other way; inactive = flat fitted curve, though single readings scatter. Potency is the fitted concentration of half-maximal effect.", "data": [{"assay": "qHTS assay to identify small molecule agonists of the estrogen receptor beta (ER-beta) signaling pathway - cell viability counter screen (AID 1259380); note: nearly all actives have a fitted effect of over 30% in size", "settings": "ER-beta-bla HEK293T viability, CellTiter-Glo luminescence, 16 h; series mostly up to 92.4 µM", "excerpt": "National Center for Advancing Translational Sciences [NCATS]\nNIH Chemical Genomics Center [NCGC]\nU.S. Environmental Protection Agency [EPA]\nNational Institutes of Environmental Health Sciences [NIEHS]\nNational Toxicology Program [NTP]\nU.S. Food and Drug Administration [FDA]\nEstrogen receptor (ER), a nuclear hormone receptor, plays an important role in development, metabolic homeostasis and reproduction. Two subtypes of ER, ER-alpha and ER-beta, have similar expression patterns with some uniqueness in both types. Endocrine disrupting chemicals (EDCs) and their interactions with steroid hormone receptors like ER causes disruption of normal endocrine function. To identify the compounds that activate ER signaling, an ER beta-UAS-bla GripTite cell line (Life Technologies, Madison, WI, USA) containing a beta-lactamase reporter gene under the control of an UAS response element was used to screen Tox21 10K compound library. The cytotoxicity of the Tox21 compound library against the ER-beta-bla cell line was tested in parallel by measuring the cell viability using CellTiter-Glo assay in the same wells.\nTox21 Assay Protocol Summary:\nER-beta-UAS-bla HEK293T cells were dispensed at 2,000 cells/5 uL of assay medium containing 2% charcoal stripped FBS per well into black wall/clear-bottom 1536-well plates using a Multidrop Combi (ThermoFisher Scientific, Waltham, MA) dispenser. After the assay plates were incubated at a 37C and 5% CO2 for 6 hr, 23 nL of compounds dissolved in DMSO, positive controls or DMSO only was transferred to the assay plate by a Pintool station (Kalypsys, San Diego, CA). The plates were incubated at 37C and 5% CO2 for 16 hr. Then 1 uL of LiveBLAzerTM B/G FRET substrate was added using a BioRAPTR FRD (Flying Reagent Dispenser, Aurora Discovery, San Diego, CA) and then the plates were incubated at room temperature for 2 hours, and fluorescence intensity was measured by an Envision plate reader (PerkinElmer, Shelton, CT). For cell viability readout that measures cytotoxicity, 4 uL/well of CellTiter-Glo reagent was added into the assay plates using a FRD. After 30 min incubation at room temperature, the luminescence intensity in the plates was measured using a ViewLux (PerkinElmer) plate reader.", "values": [{"smiles": "N#Cc1ccc(C(c2ccc(C#N)cc2)n2cncn2)cc1", "Potency": "inactive"}, {"smiles": "Nc1cccc(S(=O)(=O)O)c1", "Potency": "inactive"}, {"smiles": "COC(=O)c1ccc2cc(C(=O)OC)ccc2c1", "activity change, negative = cytotoxicity": "0.723% [at 19 µM] (inactive)"}, {"smiles": "CCN[C@H]1CN(CCCOC)S(=O)(=O)c2sc(S(N)(=O)=O)cc21", "Potency": "inactive"}, {"smiles": "CCC(=O)Nc1ccc(O)cc1", "Potency": "inactive"}, {"smiles": "CC(C)Nc1nc(N)nc(Cl)n1", "Potency": "inactive"}, {"smiles": "CC(C)C1=CC2=CC[C@@H]3[C@](C)(CCC[C@@]3(C)C(=O)O)[C@H]2CC1", "Potency": "30.6 µM (active)"}, {"smiles": "CS(=O)(=O)c1ccc([C@@H](O)[C@@H](CF)NC(=O)C(Cl)Cl)cc1", "Potency": "inactive"}, {"smiles": "COc1ccc2nc(NC(=O)Nc3ccccc3)sc2c1", "Potency": "10.6 µM (active)"}, {"smiles": "O=C1C=CC(=O)O1", "Potency": "inactive"}, {"smiles": "CCNCCO", "Potency": "inactive"}, {"smiles": "CCN(CCCc1ccccc1)CCCc1ccccc1", "Potency": "11.9 µM (active)"}, {"smiles": "Cc1ccc(C)c(N)c1", "Potency": "inactive"}, {"smiles": "FC(F)(F)C(F)(F)C(F)(F)C(F)(F)C(F)(F)C(F)(F)C(F)(F)C(F)(F)Br", "Potency": "inactive"}, {"smiles": "NC/C=C/C(=O)O", "Potency": "inactive"}, {"smiles": "CC(=O)OC1C2(C)CCC(C2)C1(C)C", "note": "(stereo not given)", "Potency": "inactive"}, {"smiles": "CCCCCCCOC(=O)CCC", "Potency": "inactive"}, {"smiles": "OCCN(CCO)c1ccccc1", "Potency": "inactive"}, {"smiles": "FC(F)(F)c1ccccc1", "Potency": "inactive"}, {"smiles": "CCCCC(=O)O[C@]1(C(=O)CO)[C@H](C)C[C@H]2[C@@H]3CCC4=CC(=O)C=C[C@]4(C)[C@@]3(F)[C@@H](O)C[C@@]21C", "Potency": "inactive"}, {"smiles": "NS(=O)(=O)c1cc(-c2nn[nH]n2)c(NCc2cccs2)cc1Cl", "Potency": "inactive"}, {"smiles": "C[C@]12CCC(=O)C=C1CC[C@@H]1[C@@H]2CC[C@@]2(C)[C@H]1CC[C@]2(O)C(=O)CO", "Potency": "inactive"}, {"smiles": "O=C1CCCCCCCCCCC(=O)OCCO1", "Potency": "inactive"}, {"smiles": "O=C1N(c2ccccc2)c2ccccc2C1(Cc1ccncc1)Cc1ccncc1", "Potency": "inactive"}, {"smiles": "COc1ccc(S(=O)(=O)Nc2nnc(CC(C)C)s2)cc1", "Potency": "inactive"}, {"smiles": "CC1=NN(c2cc(Cl)c(S(=O)(=O)O)cc2Cl)C(=O)C1N=Nc1ccc(S(=O)(=O)O)cc1", "note": "(stereo not given)", "Potency": "inactive"}, {"smiles": "Oc1ccccc1F", "Potency": "inactive"}, {"smiles": "CCCCCCn1c(=O)c2c(ncn2C)n(C)c1=O", "Potency": "inactive"}, {"smiles": "CN(C)Cc1ccccc1", "Potency": "inactive"}, {"smiles": "CC(C)=CCC[C@](C)(O)[C@@H]1CC=C(C)CC1", "Potency": "inactive"}, {"smiles": "CN(C)CC[C@@H](c1ccc(Cl)cc1)c1ccccn1", "Potency": "inactive"}, {"smiles": "C[C@]12C(=O)OC(=O)[C@H]1[C@H]1C=C[C@@H]2C1", "Potency": "inactive"}, {"smiles": "COC(=O)N[C@H](C(=O)N[C@@H](Cc1ccccc1)[C@@H](O)CN(Cc1ccc(-c2ccccn2)cc1)NC(=O)[C@@H](NC(=O)OC)C(C)(C)C)C(C)(C)C", "Potency": "inactive"}, {"smiles": "CCCCCCCCOC(=O)CCCCCCCCC(=O)OCCCCCCCC", "Potency": "inactive"}, {"smiles": "COC(=O)/C=C(/C)N", "Potency": "inactive"}, {"smiles": "CN1CCN(c2c(F)cc3c(=O)c(C(=O)O)cn4c3c2SCC4)CC1", "Potency": "inactive"}, {"smiles": "CC(C)C(=O)OCC(C)(C)C(O)C(C)C", "note": "(stereo not given)", "Potency": "inactive"}, {"smiles": "C=CC(C)(O)CC/C=C(\\C)CCC=C(C)C", "note": "(stereo not given)", "Potency": "inactive"}, {"smiles": "CCN(O)CC", "Potency": "inactive"}, {"smiles": "CCC/C=C/CO", "Potency": "inactive"}]}]}
